# Test results from PubChem BioAssay (NCATS).
# Results filed as inconclusive are left out. Entries that show only a call come without a potency. Active and inactive are the calls of the source. Unless noted, calls come from the whole dose curve.
# How the values were obtained:
# [1] = Cytotoxicity counterscreen for inhibitors of SARS-CoV-2 cell entry (AID 1645845); note: nearly all actives have a fitted effect of over 50% in size
# Method in brief: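 Expi293F/hACE2 cells seeded overnight; cpd pin-transferred in DMSO, 1 h preincubation, + media, 48 h 37 C 5% CO2; ATPLite 1step luminescence; normalized to cells and no cells.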
# [2] = Primary qHTS for inhibitors of nuclear receptor binding SET domain protein 2 (NSD2) in an isogenic RCH-ACV NSD2 p.E1099K mutant (9B) (AID 1645876; active = well fitted curve in the direction sought with a large enough effect; an effect the other way counts as inactive or inconclusive; note: nearly all actives have a fitted effect of over 70% in size)
# [3] = Primary qHTS for inhibitors of nuclear receptor binding SET domain protein 2 (NSD2) in an RCH-ACV wild type WT cells (2C) (AID 1645877; active = well fitted curve in the direction sought with a large enough effect; an effect the other way counts as inactive or inconclusive; note: nearly all actives have a fitted effect of over 70% in size)
# [4] = Primary qHTS to identify inhibitors of SARS-CoV-2 cell entry (AID 1645846); note: nearly all actives have a fitted effect of over 45% in size
# Method in brief: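 Using luciferase-reporting pseudoviruses carrying Wuhan-Hu-1 spike, the screen tracks entry into stably ACE2-expressing cells over 48 hr. Activity is expressed relative to spike particles versus particles lacking any fusion protein.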
# [5] = activity change, negative = inhibition: at 57.1 µM (top of the series) unless noted
smiles,measurement,setting,value
CC(C)C[C@H](CN)CC(=O)O,Potency,[1],inactive
same,Potency,[2],inactive
same,Potency,[3],inactive
C[C@]12C=CC(=O)C=C1CC[C@@H]1[C@@H]2[C@@H](O)C[C@@]2(C)[C@H]1CC[C@]2(O)C(=O)CO,Potency,[1],inactive
same,Potency,[4]; [5],inactive
same,"activity change, negative = inhibition",[4]; [5],-3.66%
NCCS(=O)(=O)O,Potency,[1],inactive
same,Potency,[4]; [5],inactive
same,"activity change, negative = inhibition",[4]; [5],-2.14%
Cc1ccc(C(=O)C(=O)O)cc1C,Potency,[1],inactive
same,"activity change, negative = inhibition",[4]; [5],-19.4%
CO[C@@H]1[C@@H](OC(N)=O)[C@@H](O)[C@H](Oc2ccc3c(O)c(NC(=O)c4ccc(O)c(CC=C(C)C)c4)c(=O)oc3c2C)OC1(C)C,Potency,[1],inactive
same,Potency,[4]; [5],inactive
same,"activity change, negative = inhibition",[4]; [5],0.81%
Clc1ccc2nsnc2c1NC1=NCCN1,Potency,[1],inactive
same,Potency,[4]; [5],inactive
same,"activity change, negative = inhibition",[4]; [5],-13.9%
CCOC(=O)C1=C[C@@H](OC(CC)CC)[C@H](NC(C)=O)[C@@H](N)C1,Potency,[1],inactive
same,Potency,[4]; [5],inactive
same,"activity change, negative = inhibition",[4]; [5],-2%
O=C(O)c1cccnc1,Potency,[1],inactive
same,Potency,[4]; [5],inactive
same,"activity change, negative = inhibition",[4]; [5],-20.2% [at 114 µM]
O=S(=O)(O)CCS,Potency,[1],inactive
same,Potency,[4]; [5],inactive
same,"activity change, negative = inhibition",[4]; [5],1.92%
O=C(NCC1CCCCN1)c1cc(OCC(F)(F)F)ccc1OCC(F)(F)F (stereo not given),Potency,[1],inactive
same,Potency,[4]; [5],inactive
same,"activity change, negative = inhibition",[4]; [5],-8.95%
CC1(C)O[C@@H]2C[C@H]3[C@@H]4C[C@H](F)C5=CC(=O)C=C[C@]5(C)[C@@]4(F)[C@@H](O)C[C@]3(C)[C@]2(C(=O)CO)O1,Potency,[1],inactive
same,Potency,[4]; [5],inactive
same,"activity change, negative = inhibition",[4]; [5],-12.3%
O=c1[nH]cnc2[nH]ncc12,Potency,[1],inactive
same,Potency,[4]; [5],inactive
same,"activity change, negative = inhibition",[4]; [5],-11.8% [at 114 µM]
CC(C)Cc1ccc(C(C)C(=O)O)cc1 (stereo not given),Potency,[1],inactive
same,Potency,[4]; [5],inactive
same,"activity change, negative = inhibition",[4]; [5],0.301%
CCCc1nn(C)c2c(=O)[nH]c(-c3cc(S(=O)(=O)N4CCN(C)CC4)ccc3OCC)nc12,Potency,[1],inactive
same,Potency,[4]; [5],inactive
same,"activity change, negative = inhibition",[4]; [5],-6.94%
CNNCc1ccc(C(=O)NC(C)C)cc1,Potency,[1],inactive
same,Potency,[4]; [5],inactive
same,"activity change, negative = inhibition",[4]; [5],3.71%
COCCCN1CCC(NC(=O)c2cc(Cl)c(N)c3c2OCC3)CC1,Potency,[1],inactive
same,Potency,[4]; [5],inactive
same,"activity change, negative = inhibition",[4]; [5],-5.91%
CC(=O)CC(c1ccccc1)c1c(O)c2ccccc2oc1=O (stereo not given),Potency,[1],inactive
same,Potency,[4]; [5],inactive
same,"activity change, negative = inhibition",[4]; [5],0.432%
CC(CN(C)C)C(C)(O)Cc1ccc(Cl)cc1 (stereo not given),Potency,[1],inactive
same,"activity change, negative = inhibition",[4]; [5],0.771%
COC(=O)[C@@H]1[C@H]2C[C@H]3c4[nH]c5ccccc5c4CCN3C[C@@H]2CC[C@@H]1O,Potency,[1],inactive
same,Potency,[4]; [5],inactive
same,"activity change, negative = inhibition",[4]; [5],-32.5%
C[C@]12CC[C@@H]3c4ccc(OC(=O)N(CCCl)CCCl)cc4CC[C@H]3[C@@H]1CC[C@@H]2OP(=O)(O)O,Potency,[1],inactive
same,Potency,[4]; [5],inactive
same,Potency,[2],inactive
same,Potency,[3],inactive
Nc1ccn([C@@H]2CS[C@H](CO)O2)c(=O)n1,Potency,[1],inactive
same,Potency,[4]; [5],inactive
same,"activity change, negative = inhibition",[4]; [5],-19.3% [at 114 µM]
CCC1(C)CC(=O)NC1=O (stereo not given),Potency,[1],inactive
same,Potency,[4]; [5],inactive
same,"activity change, negative = inhibition",[4]; [5],-9.22% [at 114 µM]
C#CCN[C@@H]1CCc2ccccc21,Potency,[1],inactive
same,Potency,[4]; [5],inactive
same,"activity change, negative = inhibition",[4]; [5],-2.27%
Cc1ncc([N+](=O)[O-])n1CC(C)O (stereo not given),"activity change, negative = inhibition","[4]; SARS-CoV-2 pseudovirus cell entry assay, luminescence, at 57.1 µM (top of the series)",-6.83%
same,"activity change, negative = inhibition","[4]; SARS-CoV-2 pseudovirus cell entry assay, luminescence, at 114 µM (top of the series)",-38.4%
